Each structure is given as a SMILES string. Inconclusive results are not listed. Where a call stands in place of a potency, no number is given. Active and inactive are the calls of the source. The call rests on the fitted dose curve; in most records, active means well fitted inhibition curve with a large enough effect; inconclusive means small, poorly fitted or top-dose-only effect; inactive means flat fitted curve, though single readings scatter.

The values that follow come from PubChem BioAssay (NCATS).

The target of this experiment is Calcium and integrin-binding protein 1 (Homo sapiens) (UniProt Q99828). The experiment can be described thus: Primary qHTS for Identification of Calcium Integrin Binding Protein 1 (CIB1) Competitor (AID 1508620). Further: top concentration of the series differs between compounds. As to conditions: CIB1-GST / FITC-alphaIIb peptide fluorescence polarization; series mostly up to 114 µM. The method, boiled down: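 Fluorescence polarization competition: GST-tagged CIB1 (1 uM final) preincubated with compound 15 min at room temperature, then FITC-labelled alphaIIb peptide (100 nM final) added. After 15 min at room temperature, polarization read at Ex 480/Em 540.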
Sequence of Calcium and integrin-binding protein 1 (Homo sapiens) (Q99828 whole entry, looked up): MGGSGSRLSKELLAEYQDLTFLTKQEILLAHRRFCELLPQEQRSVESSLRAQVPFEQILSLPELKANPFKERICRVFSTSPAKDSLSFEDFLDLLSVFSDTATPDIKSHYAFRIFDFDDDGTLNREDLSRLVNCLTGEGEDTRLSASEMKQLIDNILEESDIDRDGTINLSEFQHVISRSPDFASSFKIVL
A general note: Quantitative high-throughput screening tests each substance at several concentrations.
Take `C=C1C(=O)O[C@@H]2/C=C(\C)CC/C=C(/C=O)[C@H](OC)[C@@H](OC(=O)C(C)C)[C@@H]12`: the Potency result is “inactive”.

For `O=C(/C=C/c1ccccc1O)O[C@@H]1O[C@H](CO)[C@@H](O)[C@H](O)[C@H]1O`, the Potency entry was “inactive”. Turning to `Cc1cc2c(c(=O)o1)C=C1CC[C@H]([C@H](C)Cn3cnc(=N)c4[nH]cnc43)C[C@@H]1O2`, the Potency result is “inactive”. On the same count and under the same terms, the result for `C=C1C(=O)O[C@@H]2C3C(=C(C)[C@@H](O)[C@@H](OC(=O)/C(=C/C)COC(C)=O)[C@@H]12)C(=O)[C@H]1O[C@@]31C` (some centres undefined) reads “inactive”; that for `C=C1C(=O)OC2C1CCC1(C)C(O)CC=C(C)C21` (centres undefined), “inactive”. Take `CC(=O)O[C@H]1CC(C)(C)CC2[C@]13CO[C@@]21CCC2[C@@]4(C)CC[C@H](O[C@@H]5OC[C@H](O[C@@H]6O[C@H](CO)[C@@H](O)[C@H](O)[C@H]6O[C@@H]6OC[C@@H](O[C@@H]7O[C@H](CO)[C@@H](O)[C@H](O)[C@H]7O)[C@H](O)[C@H]6O)[C@H](O)[C@H]5O[C@@H]5O[C@H](CO)[C@@H](O)[C@H](O)[C@H]5O)[C@@](C)(CO)C4CC[C@@]2(C)[C@]1(C)C[C@H]3O` (some centres undefined): the activity change, negative = inhibition was 3.35% [at 12.4 µM] (inactive). Take `C=C1CC[C@H]2C(=C)CC[C@H]3C(=C)C(=O)O[C@@H]3[C@@H]12`: the Potency result is “inactive”.

Consider `C=C1CC[C@@H]2[C@](C)(CO)[C@H](O)CC[C@@]2(C)[C@@H]1C/C=C1/C(=O)OCC1O` (some centres undefined), for which the Potency result is “inactive”. On the same count and under the same terms, the result for `Cc1[nH]c2ccc(F)cc2c1-c1nc2c3cccnc3c3ncccc3c2[nH]1` reads “inactive”. As to `C[C@@H]1O[C@@H](O[C@H]2[C@H](OC(=O)[C@]34CCC(C)(C)C[C@H]3C3=CCC5[C@@]6(C)C[C@H](O)[C@H](O[C@@H]7O[C@H](CO)[C@@H](O)[C@H](O)[C@H]7O)[C@](CO)(C(=O)O)C6CC[C@@]5(C)[C@]3(C)C[C@H]4O)OC[C@H](O)[C@@H]2O)[C@H](O)[C@H](O)[C@H]1O[C@@H]1OC[C@@H](O)[C@H](O[C@@H]2OC[C@](O)(CO)[C@H]2O)[C@H]1O` (some centres undefined), the activity change, negative = inhibition is 3.47% [at 12.4 µM] (inactive). On to `Cn1ncc(Cl)c1-c1cc(C(=O)N[C@H](CN)Cc2ccc(F)c(F)c2)oc1Cl`, for which the Potency entry was “inactive”.

In the case of `CC1CCCC(O)CC(=O)c2c(O)cc(O)cc2CC(=O)O1` (centres undefined), the Potency result is “inactive”. Take `Cc1ccc(NC(=O)c2ccc(CN3CCNCC3)cc2)cc1Nc1nccc(-c2cccnc2)n1`: the Potency result is “inactive”. Turning to `Cc1ccc(CNc2ncnc3ccc(-c4ccc(CO)o4)cc23)o1`, the Potency entry was “inactive”. The same measure, in the same setting: the result for `CC1(C)CCC2(C(=O)OC3OC(COC4OC(CO)C(O)C(O)C4O)C(O)C(O)C3O)CCC3(C)C(=CCC4C5(C)CCC(OC6OCC(O)C(O)C6O)C(C)(C)C5CCC43C)C2C1O` (centres undefined) reads “inactive”; that for `Cc1cc(-c2nc3cc(F)ccc3s2)ccc1NC(=O)[C@@H](N)CCCCN`, “inactive”; that for `O=C(c1c(F)ccc(NS(=O)(=O)N2CC[C@@H](F)C2)c1F)c1c[nH]c2ncc(-c3cnc(C4CC4)nc3)cc12`, “inactive”.

For the molecule `C=C(C)C1CC(O)C(C)C12CC(O)C1(C)OC1C2O` (centres undefined), the Potency result was “inactive”. As to `O=C1Nc2ccccc2-c2nc3ccccc3c(=O)n2-c2c(O)cccc21`, the Potency result is “inactive”. Turning to `CC(C)(CNC(=O)c1cccc(-c2noc(C(F)(F)F)n2)c1)c1coc(-c2ccccc2)n1`, the Potency entry is “inactive”. For `C=C1C(=O)O[C@@H]2C[C@@]3(C)C[C@@H](O)C[C@H](C)C3=C[C@H]12`, the Potency entry was “inactive”.

Take `C=C1C(=O)O[C@H]2C[C@@H](C)[C@@H]3CCC(=O)[C@@]3(C)C[C@H]12`: the Potency result was “inactive”.

For `Nc1c(S(=O)(=O)c2ccccc2)c2nc3ccccc3nc2n1-c1ccc(F)cc1`, the Potency result is “inactive”. Regarding `CC(C)C(C)C(O)C1CC23CC(=O)C4(O)C(=C2CCC3C1C)C=CC1(O)CC(O)CCC14C` (centres undefined), the Potency result was “inactive”. Consider `C/C1=C\[C@@H](C)C[C@@H](C)[C@@H](Cc2cnco2)OC(=O)/C(C)=C/[C@@H](C)C[C@@H](C)[C@@H](Cc2cnco2)OC1=O`, for which the Potency result was “inactive”.

Consider `Nc1nc2c(nc(Br)n2[C@@H]2O[C@@H]3COP(=O)(O)O[C@H]3[C@H]2O)c(=O)[nH]1`, for which the Potency result is “inactive”. Same read-out and setting: the same measure for `Cc1ccc(C(C)C)c(O[C@@H]2O[C@H](CO)[C@@H](O)[C@H](O)[C@H]2O)c1`: “inactive”. On the same count and under the same terms, the result for `C[C@@H]1COCCN1c1cc(=O)n2c(n1)N(Cc1cncc(Cl)c1)[C@H](C(F)(F)F)CC2` reads “inactive”. On the same count and under the same terms, the same measure for `Cn1ncnc1[C@H]1c2n[nH]c(=O)c3cc(F)cc(c23)N[C@@H]1c1ccc(F)cc1`: “inactive”; for `CCCOc1ccc(CCc2nc3cc(-c4c(C)noc4C)ccc3n2CCN2CCOCC2)cc1`: “inactive”; for `C=C1C(=O)OC2C1CCC1(C)C(O)CCC(=C)C21` (centres undefined): “inactive”. As for `O=C(Nc1nc2cc(C(F)(F)F)cc(NC3CC3)n2n1)c1cccnc1`, the Potency result is “inactive”. The same measure, in the same setting: the result for `C/C(=C/C=C\C=C\Cc1cnco1)[C@@H](O)C(C)(C)C(N)=O` reads “inactive”. On the same count and under the same terms, the same measure for `COc1ccc(CCO[C@@H]2O[C@H](CO[C@H]3OC[C@](O)(CO)[C@H]3O)[C@@H](OC(=O)/C=C/c3ccc(O)c(O)c3)[C@H](O[C@@H]3O[C@@H](C)[C@H](O)[C@@H](O)[C@H]3O)[C@H]2O)cc1OC`: “inactive”; for `Nc1nc(Nc2ccc3c(c2)CCC(N2CCCC2)CC3)nn1-c1cc2c(nn1)-c1ccccc1CCC2` (centres undefined): “inactive”; for `COC1CC(O[C@H]2CC[C@]3(C)C4CC[C@]5(C)C(C6=CC(=O)OC6)=CCC56OC46CC[C@@H]3C2)OC(C)C1O[C@@H]1O[C@H](CO[C@@H]2O[C@H](CO)[C@@H](O)[C@H](O)[C@H]2O)[C@@H](O)[C@H](O)[C@H]1O` (some centres undefined): “inactive”.

For the molecule `CCNC(=O)C#Cc1ccc2c(C(=Nc3ccc(CN(C)C)cc3)c3ccccc3)c(O)[nH]c2c1`, the Potency result was “inactive”. On to `C=C1C(=O)O[C@H]2C1CCC(C)=C1C(=O)C=C(C)[C@@]12O` (some centres undefined), for which the Potency entry was “inactive”. On the same count and under the same terms, the same measure for `Cc1cc(F)c(C(=O)Nc2cccc(-c3nncn3C(C)C)n2)cc1-n1cnc(C2CC2)c1`: “inactive”.
